Records with an inconclusive call do not appear. Calls of active or inactive are those of the source. The calls were made as follows, unless noted: active = hit-call score of the fitted dose curve at least 0.9, where 1 is the maximum; inactive = score below 0.9.
How the values were obtained:
[1] = BSK_LPS_PGE2: BioMAP Diversity Plus: LPS Assay for Prostaglandin E2 (PGE2) Biomarker Activity (AID 2283082); details: primary human HUVEC with PBMC; actives raise or lower the signal;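 as to AC50: secreted prostaglandin E2 measured by ELISA in LPS-stimulated co-culture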
How it was run: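 Endpoint derived from bidirectional curve fitting versus DMSO of ELISA-measured PGE2 in LPS-stimulated human primary vascular co-culture (HUVEC with PBMC) harvested at 24 h.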

[2] = read-out: Macrophage colony-stimulating factor (MCSF), CSF1 (gene 1435); experiment: BSK_LPS_MCSF: BioMAP Diversity Plus: LPS Assay for Macrophage colony-stimulating factor (MCSF) Biomarker Activity (AID 2283083); details: primary human HUVEC with PBMC; actives raise or lower the signal
How it was run: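 HUVEC–PBMC co-culture, M-CSF measured by ELISA 24 h after chemical dosing. Fitted in both directions relative to DMSO as negative control; overt cytotoxicity assessed by SRB total-protein staining in parallel cultures.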

[3] = read-out: Tissue Factor, F3 (gene 2152); experiment: BSK_LPS_TissueFactor: BioMAP Diversity Plus: LPS Assay for Tissue Factor Biomarker Activity (AID 2283084); details: primary human HUVEC with PBMC; actives raise or lower the signal
How it was run: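 Human umbilical vein endothelial cells co-cultured with PBMC were dosed with compound. Cell-surface CD142 was measured by ELISA 24 h later. Activity was fitted bidirectionally against DMSO, with SRB total-protein staining in parallel cultures for cytotoxicity.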

[4] = read-out: Tumor necrosis factor (Homo sapiens) (UniProt P01375); experiment: BSK_LPS_TNFa: BioMAP Diversity Plus: LPS Assay for Tumour Necrosis Factor alpha (TNFa) Biomarker Activity (AID 2283085); details: primary human HUVEC with PBMC; actives raise or lower the signal
How it was run: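 Primary human vascular co-culture of HUVEC and PBMC; TNFa ELISA 24 h after treatment, analysed as increase or decrease relative to DMSO control.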

[5] = read-out: Vascular cell adhesion molecule 1 (VCAM1), VCAM1 (gene 7412); experiment: BSK_LPS_VCAM1: BioMAP Diversity Plus: LPS Assay for Vascular cell adhesion molecule 1 (VCAM1) Biomarker Activity (AID 2283086); details: primary human HUVEC with PBMC; actives raise or lower the signal
How it was run: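 Primary human vascular co-culture (umbilical vein endothelium plus PBMC) stimulated with LPS received chemical; 24 h later VCAM-1 was read by ELISA. Overt cytotoxicity was assessed by sulforhodamine B staining of parallel cultures at the same time point.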

CD38, CD38 (gene 952) = experiment: BSK_SAg_CD38: BioMAP Diversity Plus: SAg Assay for CD38 Biomarker Activity (AID 2283087); details: primary human HUVEC with PBMC; actives raise or lower the signal
How it was run: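 Fluorescence ELISA of cell-surface CD38 served as the read-out, with either increase or decrease fitted against DMSO controls. Cells were a human umbilical vein endothelium plus PBMC co-culture under SEB/TSST-1 stimulation, measured 24 h after dosing.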

CD40, CD40 (gene 958) = experiment: BSK_SAg_CD40: BioMAP Diversity Plus: SAg Assay for CD40 Biomarker Activity (AID 2283088); details: primary human HUVEC with PBMC; actives raise or lower the signal
How it was run: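 HUVEC plus PBMC co-culture, superantigen-activated, with CD40 read by ELISA 24 h after dosing. Curves fitted in both directions against DMSO. Overt cytotoxicity checked by parallel SRB total-protein staining.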

[6] = read-out: Monocyte Chemoattractant Protein-1 (MCP1), CCL2 (gene 6347); experiment: BSK_SAg_MCP1: BioMAP Diversity Plus: SAg Assay for Monocyte Chemoattractant Protein-1 (MCP1) Biomarker Activity (AID 2283090); details: primary human HUVEC with PBMC; actives raise or lower the signal
How it was run: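 MCP-1 levels in the endothelial–PBMC SAg co-culture were quantified by ELISA at 24 h post-dosing; both increases and decreases versus DMSO scored. Cytotoxicity monitored by SRB total protein in parallel cultures.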

[7] = read-out: E-selectin (Homo sapiens) (UniProt P16581); experiment: BSK_SAg_Eselectin: BioMAP Diversity Plus: SAg Assay for Eselectin Biomarker Activity (AID 2283091); details: primary human HUVEC with PBMC; actives raise or lower the signal
How it was run: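 Human umbilical vein endothelial cells co-cultured with peripheral blood mononuclear cells, SAg system. E-selectin is measured by ELISA 24 h after dosing and fitted bidirectionally against DMSO. Cytotoxicity is checked by SRB staining of parallel cultures.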

[8] = read-out: Monokine induced gamma interferon (MIG), CXCL9 (gene 4283); experiment: BSK_SAg_MIG: BioMAP Diversity Plus: SAg Assay for Monokine induced gamma interferon (MIG) Biomarker Activity (AID 2283092); details: primary human HUVEC with PBMC; actives raise or lower the signal
How it was run: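 Endothelial cells and PBMC were co-cultured, exposed to test chemicals, and sampled 24 h later. MIG was measured by ELISA, and responses were fitted in both directions relative to DMSO.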

[9] = BSK_SAg_PBMCCytotoxicity: PBMC Cytotoxicity Assessment in the BioMAP Diversity Plus: SAg Assay (AID 2283093); details: primary human HUVEC with PBMC;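 also: PBMC viability measured as Alamar Blue reduction fluorescence at 546/580 nm; fitted both ways against DMSO so a hit may be loss or gain of signal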;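 as to AC50: PBMC superantigen activated with SEB plus TSST-1 one hour after compound addition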
How it was run: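 HUVEC/PBMC co-culture; PBMC exposed to chemical 1 h before SEB and TSST-1 activation (20 ng/mL each), incubated 90 h, then Alamar Blue 6 h, fluorescence 546/580 nm. Bidirectional fit versus DMSO baseline.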

[10] = read-out: Interleukin-8 (IL8), CXCL8 (gene 3576); experiment: BSK_SAg_IL8: BioMAP Diversity Plus: SAg Assay for Interleukin-8 (IL8) Biomarker Activity (AID 2283094); details: primary human HUVEC with PBMC; actives raise or lower the signal
How it was run: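 In this co-culture of human umbilical vein endothelium with peripheral blood mononuclear cells, IL-8 is assayed by ELISA at 24 h. DMSO serves as baseline for bidirectional curve fitting.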

[11] = BSK_SAg_Proliferation: Cell Proliferation Assessment in the BioMAP Diversity Plus: SAg Assay (AID 2283095); details: primary human HUVEC with PBMC;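 also: relative cell number as total protein by SRB absorbance in sub-confluent culture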
How it was run: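 Readout is SRB-stained protein (560 nm) in a primary human HUVEC and PBMC co-culture; sub-confluent cultures are read at 96 h. Activity is fitted bidirectionally using DMSO as baseline.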

[12] = BSK_SAg_SRB: Viability Assessment in the BioMAP Diversity Plus: SAg Assay (AID 2283096); details: primary human HUVEC with PBMC;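 also: cells read one day after compound addition; hits may be either gain or loss of signal compared with DMSO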
How it was run: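 Human umbilical vein endothelial cells co-cultured with PBMC, read 24 h after compound dosing. Total protein measured by sulforhodamine B staining (0.1% SRB after 10% TCA fixation, absorbance 560 nm); bidirectional fit versus DMSO baseline.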

[13] = target: human CYP1A1, CYP1A1 (gene 1543) (UniProt P04798); experiment: NVS_ADME_hCYP1A1: NovaScreen (NVS) CYP450-related Enzyme Activity (ADME) Assay for human CYP1A1 (AID 2283100; active = hit-call score of the fitted dose curve at least 0.9, where 1 is the maximum)
Chain of human CYP1A1, CYP1A1 (gene 1543) (P04798 whole entry, looked up): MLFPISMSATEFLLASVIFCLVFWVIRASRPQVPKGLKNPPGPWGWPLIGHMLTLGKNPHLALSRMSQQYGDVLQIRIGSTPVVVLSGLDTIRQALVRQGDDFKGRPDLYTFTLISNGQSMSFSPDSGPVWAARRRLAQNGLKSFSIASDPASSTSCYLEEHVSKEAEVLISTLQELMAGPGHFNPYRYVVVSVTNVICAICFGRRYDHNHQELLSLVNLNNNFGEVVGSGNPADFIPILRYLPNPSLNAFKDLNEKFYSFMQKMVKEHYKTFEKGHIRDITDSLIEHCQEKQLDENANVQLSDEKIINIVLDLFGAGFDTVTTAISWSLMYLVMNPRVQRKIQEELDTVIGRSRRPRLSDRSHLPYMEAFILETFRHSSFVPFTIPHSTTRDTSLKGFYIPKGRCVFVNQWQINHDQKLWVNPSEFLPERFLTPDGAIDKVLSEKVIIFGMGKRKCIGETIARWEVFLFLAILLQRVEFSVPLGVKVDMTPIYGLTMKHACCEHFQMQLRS
How it was run: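 Recombinant CYP1A1 with a fluorogenic substrate, cell-free, read 1 h after dosing; acetonitrile as negative control. Single-concentration screen at 10 uM in duplicate, then concentration-response up to 20 uM for chemicals meeting ~30% inhibition threshold.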

[14] = target: human CYP2B6, CYP2B6 (gene 1555) (UniProt P20813); experiment: NVS_ADME_hCYP2B6: NovaScreen (NVS) CYP450-related Enzyme Activity (ADME) Assay for human CYP2B6 (AID 2283101; active = hit-call score of the fitted dose curve at least 0.9, where 1 is the maximum)
Chain of human CYP2B6, CYP2B6 (gene 1555) (P20813 whole entry, looked up): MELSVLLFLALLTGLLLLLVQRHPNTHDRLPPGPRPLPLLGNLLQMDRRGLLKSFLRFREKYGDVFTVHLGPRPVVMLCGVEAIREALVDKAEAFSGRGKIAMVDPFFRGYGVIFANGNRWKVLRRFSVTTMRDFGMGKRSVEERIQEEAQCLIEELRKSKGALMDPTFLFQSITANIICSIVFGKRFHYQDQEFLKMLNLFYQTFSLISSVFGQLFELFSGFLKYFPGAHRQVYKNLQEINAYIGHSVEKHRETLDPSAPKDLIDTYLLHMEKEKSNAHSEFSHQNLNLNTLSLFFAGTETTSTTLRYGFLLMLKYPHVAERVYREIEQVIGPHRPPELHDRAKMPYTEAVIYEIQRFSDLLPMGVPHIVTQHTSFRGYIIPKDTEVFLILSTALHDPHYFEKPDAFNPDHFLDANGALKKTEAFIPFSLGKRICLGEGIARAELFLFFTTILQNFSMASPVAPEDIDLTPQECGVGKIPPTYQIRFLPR
How it was run: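 Cell-free recombinant enzyme assay with a fluorogenic substrate; fluorescence intensity read 1 hour after dosing. Loss of signal relative to acetonitrile negative control indicates inhibition. Primary screen run in duplicate at 10 uM, actives then tested in concentration series.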

[15] = target: human CYP1A2, CYP1A2 (gene 1544) (UniProt P05177); experiment: NVS_ADME_hCYP1A2: NovaScreen (NVS) CYP450-related Enzyme Activity (ADME) Assay for human CYP1A2 (AID 2283102; active = hit-call score of the fitted dose curve at least 0.9, where 1 is the maximum;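 also: potency for inhibition since loss of fluorescence marks reduced CYP1A2 activity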)
Chain of human CYP1A2, CYP1A2 (gene 1544) (P05177 whole entry, looked up): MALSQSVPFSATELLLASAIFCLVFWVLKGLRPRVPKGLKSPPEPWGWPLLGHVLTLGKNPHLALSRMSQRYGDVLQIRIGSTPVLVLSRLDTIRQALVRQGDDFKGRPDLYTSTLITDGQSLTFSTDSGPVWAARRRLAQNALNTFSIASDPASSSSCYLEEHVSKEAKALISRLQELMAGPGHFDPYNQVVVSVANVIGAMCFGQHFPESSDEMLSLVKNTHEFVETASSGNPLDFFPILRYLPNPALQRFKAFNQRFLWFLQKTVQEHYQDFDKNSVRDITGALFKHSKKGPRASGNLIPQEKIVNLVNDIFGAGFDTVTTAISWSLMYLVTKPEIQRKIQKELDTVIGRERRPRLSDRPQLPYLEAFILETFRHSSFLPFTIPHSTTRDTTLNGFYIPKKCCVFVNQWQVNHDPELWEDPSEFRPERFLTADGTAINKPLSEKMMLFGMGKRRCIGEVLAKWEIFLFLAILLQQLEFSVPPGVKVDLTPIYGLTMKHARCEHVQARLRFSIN
How it was run: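 Recombinant human CYP1A2 from insect cells, cell-free, fluorogenic substrate; read 0.5 h after dosing with loss of fluorescence signal indicating inhibition. Primary screen in duplicate at 10 uM, acetonitrile as negative control.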

Chain of Tumor necrosis factor (Homo sapiens) (P01375 whole entry, looked up): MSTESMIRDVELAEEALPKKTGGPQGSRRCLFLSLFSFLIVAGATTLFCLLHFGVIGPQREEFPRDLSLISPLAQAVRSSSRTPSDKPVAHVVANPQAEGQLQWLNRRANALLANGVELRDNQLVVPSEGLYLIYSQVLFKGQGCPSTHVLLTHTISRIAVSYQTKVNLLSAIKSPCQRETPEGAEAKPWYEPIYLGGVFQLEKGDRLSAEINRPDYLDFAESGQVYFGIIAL
Chain of E-selectin (Homo sapiens) (P16581 whole entry, looked up): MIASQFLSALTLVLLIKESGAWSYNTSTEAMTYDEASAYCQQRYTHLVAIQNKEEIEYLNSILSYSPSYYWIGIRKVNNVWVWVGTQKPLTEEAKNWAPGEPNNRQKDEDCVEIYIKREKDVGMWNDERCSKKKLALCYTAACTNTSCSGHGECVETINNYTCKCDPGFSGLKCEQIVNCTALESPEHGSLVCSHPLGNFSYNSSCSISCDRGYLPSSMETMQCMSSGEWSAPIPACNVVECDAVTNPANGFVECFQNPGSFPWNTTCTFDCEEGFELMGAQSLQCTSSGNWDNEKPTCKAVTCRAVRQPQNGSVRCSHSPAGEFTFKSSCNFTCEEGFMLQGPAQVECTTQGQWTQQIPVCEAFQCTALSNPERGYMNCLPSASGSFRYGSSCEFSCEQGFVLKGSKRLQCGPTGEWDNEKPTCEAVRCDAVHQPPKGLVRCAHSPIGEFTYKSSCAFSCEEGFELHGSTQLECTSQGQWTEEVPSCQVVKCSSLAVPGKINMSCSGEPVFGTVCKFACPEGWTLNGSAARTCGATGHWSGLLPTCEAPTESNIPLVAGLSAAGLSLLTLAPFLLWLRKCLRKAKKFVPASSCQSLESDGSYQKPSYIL

CCCCCCCCOC(=O)CCCCCCCCC(=O)OCCCCCCCC
outcome [1]: inactive
outcome [2]: inactive
outcome [3]: inactive
outcome [4]: inactive
outcome [5]: inactive
outcome (CD38, CD38 (gene 952)): inactive
outcome (CD40, CD40 (gene 958)): inactive
outcome [6]: inactive
outcome [7]: inactive
outcome [8]: inactive
outcome [9]: inactive
outcome [10]: inactive
outcome [11]: inactive
outcome [12]: inactive

CCCOc1sc(C(=O)N2CCC(c3cc(CN)ccc3F)CC2)c(C)c1Br
AC50 [1]: 12.5 µM (active)
AC50 [2]: 10.7 µM (active)
AC50 [3]: 13.1 µM (active)
AC50 [4]: 13.4 µM (active)
AC50 [5]: 7.57 µM (active)
AC50 (CD38, CD38 (gene 952)): 6.1 µM (active)
AC50 (CD40, CD40 (gene 958)): 9.53 µM (active)
AC50 [6]: 8.39 µM (active)
AC50 [7]: 6.75 µM (active)
AC50 [8]: 11.9 µM (active)
AC50 [9]: 6.22 µM (active)
AC50 [10]: 7.78 µM (active)
AC50 [11]: 5.11 µM (active)
AC50 [12]: 6.68 µM (active)
outcome [13]: inactive
AC50 [14]: 8.64 µM (active)
AC50 [15]: 5.25 µM (active)

ClC1=C(Cl)C(Cl)(Cl)C(Cl)=C1Cl
AC50 [1]: 11.6 µM (active)
AC50 [2]: 9.94 µM (active)
AC50 [3]: 9.9 µM (active)
AC50 [4]: 18.4 µM (active)
AC50 [5]: 9.81 µM (active)
AC50 (CD38, CD38 (gene 952)): 7.55 µM (active)
AC50 (CD40, CD40 (gene 958)): 8.3 µM (active)
AC50 [6]: 10.6 µM (active)
AC50 [7]: 8.69 µM (active)
AC50 [8]: 13.8 µM (active)
AC50 [9]: 10.4 µM (active)
AC50 [10]: 10.4 µM (active)
AC50 [11]: 5.78 µM (active)
AC50 [12]: 9.48 µM (active)

Oc1cccc(O)c1
outcome [1]: inactive
outcome [2]: inactive
outcome [3]: inactive
outcome [4]: inactive
outcome [5]: inactive
outcome (CD38, CD38 (gene 952)): inactive
outcome (CD40, CD40 (gene 958)): inactive
outcome [6]: inactive
outcome [7]: inactive
outcome [8]: inactive
outcome [9]: inactive
outcome [10]: inactive
outcome [11]: inactive
outcome [12]: inactive

— PubChem BioAssay (EPA / NIEHS)
